# Screening results deposited in PubChem BioAssay by The Scripps Research Institute Molecular Screening Center.
# ULK1 inh = blocks human autophagy kinase ULK1; AlphaScreen Atg13 phosphorylation by ULK1, luminescence; inhibition, % at 5.96 µM; hit rate 1.9% among 30,000; AID 1259251; in the data active = inhibition above about 43%;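 also: 0% = median of compound wells and 100% = no enzyme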
# ASK1 inh = inhibitors of human ASK1 kinase | Q99683 | AlphaScreen MKK6 phosphorylation by ASK1, luminescence | inhibition, % at 7.44 µM | hit rate 0.99% among 22,000; in the data active = inhibition above about 35%;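 also: 0% = median of compound wells and 100% = no enzyme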
# The depositor's hits bear a star; nt = no result given; ! = not active in a repeat. Rows were chosen to be rich in hits. Some 2.5% of all compounds tested hit in one or more screens of this group.
SMILES,ULK1 inh,ASK1 inh
N#Cc1cc(-c2ccnc(Nc3ccc(-n4cnc(N5CCOCC5)n4)cc3)n2)cc(N2CCCC(O)C2)c1 (stereo not given),6,14
Cc1cc(Nc2ccccc2)nc(Nc2ccncn2)n1,0,7
O=C(NCCN1CCOCC1)c1cccc(N2CCCC2CO)n1 (stereo not given),8,-11
c1cc(Nc2nc(NC3CC3)c3[nH]cnc3n2)ccn1,52*,-24
Fc1ccc(-c2cnc(N3CCN(c4ccccn4)CC3)nc2)cc1,10,nt
O=C(Nc1ccc(F)c(F)c1N1CCC2(CC1)OCCO2)c1ccc(Br)o1,53*,-18
Cn1cc(-c2cc(Nc3ccc(N4CCOCC4)cc3)ncc2F)cn1,25,1
O=C(NCc1cn(-c2ccncc2)nn1)c1ccc(Cl)cc1,5,3
Cc1cc(NCCOc2ccccc2)nc(Nc2cnccn2)n1,3,-16
Cn1cc(-c2ccc3cnc(Nc4ccc(-n5cnc(N6CCOCC6)n5)cc4)nc3c2OCCN2CCOCC2)cn1,33,1
c1ccc(-n2cnc3c(NCc4cccnc4)nc(Nc4cccnc4)nc32)cc1,25,-10
FC(F)(F)c1ccc(Nc2nc(Nc3ccc(N4CCOCC4)cc3)c3ncn(-c4ccsc4)c3n2)cc1,-8,17
COc1ccc(CCNc2nc(NC3CCN(Cc4ccccc4)CC3)nc3c2ncn3Cc2ccc(C(F)(F)F)cc2)cc1,-5,23
O=C(NC1CC1)c1ccc(-c2nc(Nc3ccccc3)c3ncn(Cc4ccc(C(F)(F)F)cc4)c3n2)cc1,9,-12
c1cn(Cc2ccc(Nc3nccc(-c4cncc(N5CCOCC5)c4)n3)cc2)cn1,60*,-4
Cc1ccc(N/C=C(/C#N)C(N)=S)nc1,-2,nt
COc1cc(N2CCOCC2)ccc1Nc1cc(Nc2ccccc2NC(C)=O)c(C(F)(F)F)cn1,88*,11
COc1cc2nc(NCCN3CCOCC3)nc(Nc3ccc(N4CCOCC4)cc3)c2cc1OC,5,4
COc1ccc(-c2ncc(C)c(Nc3cc(OC)c(OC)c(OC)c3)n2)cn1,55*,18
CNC(=O)c1ccccc1Nc1cc(NC(=O)Cc2ccc3c(c2)OCO3)ncc1C(F)(F)F,55*,12
c1cn(-c2ccc(Nc3ncc4ccc(-c5cn[nH]c5)cc4n3)cc2)cn1,90*,25
CNC(=O)c1ccccc1Nc1cc(Nc2ccccn2)ncc1C(F)(F)F,89*,-1
Cc1noc(C)c1-c1nc(Nc2ccc(N3CCOCC3)cc2)c2ncn(C3CCCCC3)c2n1,50*,7
CC(C)c1nc2ccc(-c3cnn(C)c3)cc2c(=O)[nH]1,-3,-10
CN(C)CCN(C)c1cc(-c2cn[nH]c2)ccc1NC(=O)C1COc2ccccc2O1 (stereo not given),3,-6
SMILES,ULK1 inh,ASK1 inh
CC(C)n1cnc2c(NCCc3ccc(O)cc3)nc(N3CCC(N4CCOCC4)CC3)nc21,5,11
Cn1nccc1Nc1cc(C(=O)Nc2ccc(N3CCOCC3)cc2)ccn1,9,20
Cc1cnc(NCCCN2CCCC2=O)nc1NCCCN1CCCC1=O,1,-2
CCN(CC)C(=O)C1CCCN(c2ccc(-n3cc(CC(=O)Nc4ccc(NC(C)=O)cc4)c4ccccc43)nn2)C1 (stereo not given),38,-29
CCCNC(=O)c1ccc(Cl)cc1Cl,6,nt
CC(=O)OC[C@H]1O[C@@H](OC(C)=O)[C@H](OC(C)=O)[C@@H]1OC(C)=O,-3,nt
CC(C)n1cnc2c(Nc3ccc(N4CCOCC4)cc3)nc(Nc3cccnc3)nc21,49*,-7
O=C1c2c(O)cccc2Cc2cccc(O)c21,60*!,nt
COc1ccc(-c2cncc(-c3cc(N4CCN(c5ccccn5)CC4)nc(C)n3)c2)cc1,3,nt
Cc1nc2ccc(Nc3nccc(-c4cncc(N5CCOCC5)c4)n3)cc2o1,-14,16
CC(=O)Nc1ccc(Nc2cc(C)nc(-c3c(C)nn(C)c3C)n2)cc1,-8,1
COc1cc(Nc2nc(Nc3cc(OC)c(OC)c(OC)c3)c3ncn(Cc4ccc(C(F)(F)F)cc4)c3n2)cc(OC)c1OC,-19,19
O=C1CCCN1CCCNc1nc(Nc2ccc(-n3ccnc3)cc2)nc2nc[nH]c12,58*,-38
O=C(Nc1ccc(N2CCOCC2)cc1)c1cccc(Nc2ccncn2)n1,52*,-30
c1cncc(CNc2nc(Nc3ccc4ncccc4c3)nc3c2ncn3C2CCCCC2)c1,0,6
O=C(Nc1ccc(-c2ccnc(Nc3ccc(-n4cnc(N5CCOCC5)n4)cc3)n2)cc1)C1CC1,14,2
CC(C)n1cnc2c(NCc3nc4ccccc4[nH]3)nc(-c3ccc(C(N)=O)cc3)nc21,21,-14
c1ccc(CNc2nc(Nc3ccc4ncccc4c3)nc3nc[nH]c23)cc1,7,5
CN(C)c1cccc(Nc2nccc(NC3CC3)n2)c1,0,-1
CC(C)C[C@H](O)C(=O)N1CCC(C(=O)Nc2ccc3[nH]ncc3c2)CC1,2,-10
CNC(=O)c1ncccc1Nc1cc(Nc2ccc3c(c2)CCC(=O)N3)ncc1C(F)(F)F,48*,-6
Cc1cnc(Nc2ccc(-n3cnc(N4CCOCC4)n3)cc2)cc1Nc1ccccc1C(N)=O,27,-31
Cc1cc(NCCO)nc(Nc2cccc(N(C)C)c2)n1,-18,6
CN1CCN(C(=O)c2ccc(-c3cncc(C(=O)NC4CCN(Cc5ccccc5)CC4)c3)cc2)CC1,20,-7
Nc1nc(Nc2ccc3c(c2)OCO3)cc(N2CCC(N3CCOCC3)CC2)n1,12,-12
SMILES,ULK1 inh,ASK1 inh
CC(=O)c1cccc(-c2nc(C(=O)NCCN3CCOCC3)cs2)c1,4,-4
NCC(O)c1ccc(O)c(O)c1 (stereo not given),80*,nt
c1ccc(CNc2cc(-c3cccnc3)nc(-c3ccncc3)n2)cc1,-1,nt
CNC(=O)c1ncccc1Nc1cc(Nc2ccc(C(=O)N(C)C)cc2OC)ncc1C(F)(F)F,24,16
CC(=O)Nc1ccccc1Nc1cc(Nc2ccc3c(c2)CC(=O)N3)ncc1C(F)(F)F,82*,-12
CS(=O)(=O)Nc1ccc(-c2cnc3cccc(N(C(=O)c4ccccn4)C(=O)c4ccccn4)c3c2)cc1,9,-4
OC[C@H]1OC([S-])[C@H](O)[C@@H](O)[C@@H]1O.[Au+] (stereo not given in full),66*,nt
O=S(=O)(O)c1cc(I)c(O)c2ncccc12,45*,nt
Cn1cc(-c2ccc3cnc(Nc4ccc(-n5cnc(N6CCOCC6)n5)cc4)nc3n2)cn1,7,22
OCCNc1nc(Nc2ccc(C(F)(F)F)cc2)nc2c1ncn2-c1ccccc1,-12,-5
O=C(NC1CC1)c1ccc(-c2ncc(C(=O)NCc3nc4ccccc4[nH]3)s2)cc1,-16,-6
COc1cc2nc(NC3CCN(Cc4ccccc4)CC3)nc(Nc3cc(OC)c(OC)c(OC)c3)c2cc1OC,-7,17
Cc1[nH]ncc1-c1ccc2cnc(Nc3ccc(-n4cnc(N5CCOCC5)n4)cc3)nc2c1,76*,-45
O=c1c(O)c(-c2ccc(O)c(O)c2)oc2cc(O)cc(O)c12,46*,nt
O=C(O)c1ccccc1Nc1ccccn1,12,nt
O=C(OC[C@H]1O[C@H](OC(=O)c2cc(O)c(O)c(OC(=O)c3cc(O)c(O)c(O)c3)c2)[C@H](OC(=O)c2cc(O)c(O)c(OC(=O)c3cc(O)c(O)c(O)c3)c2)[C@@H](OC(=O)c2cc(O)c(O)c(OC(=O)c3cc(O)c(O)c(O)c3)c2)[C@@H]1OC(=O)c1cc(O)c(O)c(OC(=O)c2cc(O)c(O)c(O)c2)c1)c1cc(O)c(O)c(OC(=O)c2cc(O)c(O)c(O)c2)c1,86*,nt
NC(=O)c1ccccc1Nc1cc(Oc2ccc(N3CCNCC3)cc2)ncc1C(F)(F)F,60*,-1
CC(=O)Nc1ccc(Nc2nc(NC3CCC(O)CC3)nc3c2ncn3-c2ccsc2)cc1 (stereo not given),44*,21
O=C1CCCN1CCCNc1nc(Nc2ccccc2)nc2nc[nH]c12,46*,-17
CC(C)NC(=O)c1cccc(NC(=O)Nc2ccc(-c3cc(N)ncn3)cc2)c1,-7,-17
